About 83,000 compounds went through this panel and 20% of them were active in at least one assay; those are over-represented in the sample as a whole.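 Interpretation: 100, growth as untreated; towards 0, rising growth inhibition; 0, no net growth; 0 to -100, cell death. Compounds scoring below 10 were considered active.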 The source made the active and inactive calls.

The subject of the experiment is HL-60(TB) leukemia. Put plainly: NCI-60 one-dose screen, 48 h (100 = growth as untreated, 0 = no growth, -100 = all killed). The conditions noted are these: 10 µM unless noted.
Take `Cc1ncc(C(=O)Nc2ccc(CN3CCN(C)CC3)c(C(F)(F)F)c2)cc1C#Cc1cnc(N)c2cnccc12`: the growth was 16.1% (inactive).

In the case of `CCCCOC(=O)C1OC(Oc2ccc3c(C)cc(=O)oc3c2)[C@@H](OC(C)=O)C(OC(C)=O)C1OC(C)=O` (stereo partly specified), the growth is 102% (inactive).

`O=C(c1ccccc1)C1(Br)CCCCC1`: the growth was 106% (inactive).

With `Cc1nn(-c2ccccc2)c2nc3nc4c(c(N)c3c(-c3ccc(Cl)cc3)c12)CCC4`, the growth was 102% (inactive).

As to `Cc1ccc2oc(=O)cc(C3C(C#N)=C(N)Oc4c3ccc3ccccc43)c2c1` (stereo unspecified), the growth was 53.1% (inactive).

With `COc1ccc(-c2nc3ccc(C)cc3c3c2c(=O)n(C)c(=O)n3C)cc1OC`, the growth was 98.1% (inactive).

As to `Cn1c(=O)cc2c3c(c(NCCCO)ccc31)C(=O)c1ccccc1-2`, the growth was 50.8% (inactive).

In the case of `CN1C(=O)/C(=C/c2ccc(C(=O)Nc3ncc(Cc4cc(Cl)ccc4Cl)s3)cc2)SC1=S`, the growth is 91% (inactive).

`Cn1c(=O)c2c(-c3ccccc3F)n(-c3ccc4c(c3)OCO4)cc2n(C)c1=O`: the growth is 90.2% (inactive).

For the molecule `COC(=O)c1nc(-c2ccccc2)oc1S(=O)(=O)N(C)CCO`, the growth is -24.6% (active).

Turning to `COc1cc(/C=C/C(=O)/C=C(/C=C/c2ccc(OC(C)=O)c(OC)c2)OB(F)F)ccc1OC(C)=O`, the growth is 4.04% (active).

Turning to `COc1ccc(/C=C/C(=O)c2cccc(B(O)O)c2)cc1O`, the growth was 4.3% (active).

Regarding `CCOC(=O)c1nn(C2CCCCO2)c2ccc(NS(=O)(=O)c3ccc(C)cc3)cc12` (stereo unspecified), the growth is 97.6% (inactive).

Take `COc1ccc(C2C3=C(COC3=O)N(CCO)c3cc4c(cc32)CCC4)cc1OC` (stereo unspecified): the growth is 0.0588% (active).

In the case of `COc1cc(CN2CCO[C@H](COc3cccc(F)c3)C2)ccc1Cl`, the growth is 26.3% (inactive).

On to `CCCCCCCCCCCCCCCCCC[S+](C)CC` (stereo unspecified), for which the growth was 13% (inactive).

With `COc1cc(/C=N/NC(=O)c2ccc3nc(-c4ccc(Cl)cc4)[nH]c3c2)cc(OC)c1OC`, the growth was 44.9% (inactive).

Turning to `C=CCSSc1ncnc2c1ncn2C1OC(CO)C(O)C1O` (stereo unspecified), the growth was 21.5% (inactive).

In the case of `N=c1sc(Cc2cc(Cl)ccc2Cl)cn1CC(=O)c1ccccc1`, the growth was 29.6% (inactive).

In the case of `COC(=O)[C@]12CC[C@@H](C)[C@H](C)[C@@H]1C1=CC[C@@H]3[C@@]4(C)C(C=O)=C[C@@](C)(COC(=O)c5ccco5)[C@@H]4C(=O)C[C@@]3(C)[C@]1(C)CC2`, the growth was 10.1% (inactive).

As for `Cc1ccc(-n2nnc(C3=NCCc4c3[nH]c3ccc(Cl)cc43)c2C)cc1`, the growth is 39.4% (inactive).

With `Cn1ccnc1C(=O)/C=C/c1ccc(C(=O)Nc2nc3ccccc3[nH]2)cc1`, the growth is 26.7% (inactive).

For the molecule `O=C(N/N=C/c1coc2ccccc2c1=O)c1cc2oc(-c3ccccc3)cc2[nH]1`, the growth was 99% (inactive).

On to `CN(C)c1cccc2c(S(=O)(=O)N[C@H]3CC[C@H]4[C@@H]5CCc6cc(O)ccc6[C@H]5CC[C@]34C)cccc12`, for which the growth is -26.7% (active).

For the molecule `O=C(CNc1nc2ccccc2s1)Nc1ccc(-c2nc3ccccc3s2)cc1`, the growth is 99.1% (inactive).

Take `c1ccc(Nc2nnc(-c3cc(-c4cccnc4)n(-c4ccccc4)n3)s2)cc1`: the growth was 70.8% (inactive).

The values above are taken from PubChem BioAssay (NCI).
